G9a block: blocks human histone lysine methyltransferase G9a; G9a H3K9 monomethylation, AlphaScreen, 2 h; Potency, µM (doses to about 102 µM), for inactives: at the top dose activity, negative = inhibition, usual class: inhibitors; AID 504332; actives 8.8% (n = 350,000); Q96KQ7; further: on the % scale 0 is the no-effect control and ±100 the full control effect; nearly all actives have a fitted effect of over 75% in size
Target sequence (Q96KQ7 913-1193 limits assumed): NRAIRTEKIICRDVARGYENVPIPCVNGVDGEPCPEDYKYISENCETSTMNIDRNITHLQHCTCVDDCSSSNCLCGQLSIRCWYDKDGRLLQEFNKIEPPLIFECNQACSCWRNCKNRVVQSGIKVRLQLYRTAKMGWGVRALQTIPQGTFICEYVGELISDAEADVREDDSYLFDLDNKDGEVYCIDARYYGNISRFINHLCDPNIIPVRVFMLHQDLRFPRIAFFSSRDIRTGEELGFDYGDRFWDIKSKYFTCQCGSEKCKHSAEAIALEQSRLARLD
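Quantitative HTS format: methyltransferase activity on a biotin-tagged H3K9 peptide is measured by AlphaScreen, using a rabbit anti-monomethyl-H3K9 antibody with streptavidin donor and anti-IgG acceptor beads. Final levels are 20 nM enzyme, 500 nM peptide, 20 uM SAM; 2 h RT.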
Sfp inh: inhibitors of Bacillus subtilis Sfp phosphopantetheinyl transferase; Potency, µM, for inactives: largest response in the series, negative = inhibition, hits mostly inhibitors; actives 3.5% (n = 310,000); Q9F4F7; Biochemical Sfp PPTase activity, qHTS;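 further: the enzyme is Sfp with the accession as filed and its product quenches rhodamine fluorescence; 0% = enzyme reaction without inhibitor and -100% = no enzyme wells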
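Fluorescence-quenching assay with 15 nM Sfp, 5 uM rhodamine-CoA and 12.5 uM BHQ-2-labelled ybbR peptide in pH 7.6 Hepes/MgCl2 buffer. Enzyme was pre-incubated with compound for 15 min at room temperature. Rate was taken from the 30-min fluorescence change (525/598 nm).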
BAZ2B block: blocks human BAZ2B. Q9UIF8. actives 4.4% (n = 360,000). Potency, µM (series often up to 114 µM), without a hit: at the top dose activity change, negative = inhibition, actives largely listed as inhibitors. AlphaScreen BAZ2B-H3K14Ac peptide displacement; further: on the % scale 0 is the no-effect control and ±100 the full control effect; nearly all actives have a fitted effect of over 60% in size
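Protein-peptide AlphaScreen: BAZ2B 50 nM, b-H3K14Ac 50 nM, 1x PBS pH 7.4 + 0.01% Tween-20. Preincubation 30 min RT; cpd 30 min RT (top 110 uM); beads 20 min RT, light-protected.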
HP1b binding inh: inhibitors of HP1-beta chromodomain binding to methylated histone tails. P83916. AlphaScreen HP1-beta / biotin-H3K9me3 peptide binding. Potency, µM (titrated, usually from 114 µM), for inactives: at the highest dose activity change, negative = inhibition, hits mostly inhibitors. actives 0.56% (n = 390,000). AID 540317; further: nearly all actives have a fitted effect of over 70% in size
Target sequence (P83916 whole entry, looked up): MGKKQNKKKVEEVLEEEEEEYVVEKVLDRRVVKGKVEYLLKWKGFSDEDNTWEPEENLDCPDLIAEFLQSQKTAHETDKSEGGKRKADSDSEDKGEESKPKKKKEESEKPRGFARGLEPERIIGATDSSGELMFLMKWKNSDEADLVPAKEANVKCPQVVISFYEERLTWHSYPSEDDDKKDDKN
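HP1-beta protein (50 nM final) preincubated 30 min at room temperature with biotinylated H3(1-18)K9me3 peptide (50 nM) in PBS pH 7.4, 0.01% Tween-20, then compound added for 30 min. AlphaScreen streptavidin donor/nickel chelate acceptor beads (10 ug/mL final), 30 min dark, luminescence read.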
L3MBTL1 block: blocks human L3MBTL1; Q9Y468; AlphaScreen L3MBTL1–H3K9me1 peptide binding; Potency, µM (titrated, usually from 57.1 µM), for inactives: at the top dose activity, negative = inhibition, actives largely listed as inhibitors; actives 0.66% (n = 230,000); further: on the % scale 0 is the no-effect control and ±100 the full control effect; nearly all actives have a fitted effect of over 60% in size
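L3MBTL1 (50 nM) pre-complexed 30 min with biotinylated H3(1-15)K9me1 peptide (75 nM), then compounds added for 30 min at room temperature; AlphaScreen streptavidin donor/nickel chelate acceptor beads (10 ug/mL final) read after 30 min dark incubation.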
JMJD2A Tudor: blocks the human JMJD2A Tudor domain. O75164. AlphaScreen JMJD2A-Tudor / H3K4me3 peptide binding. Potency, µM (highest dose often 114 µM), for the others: at the top dose activity change, negative = inhibition, hits mostly inhibitors. actives 4.4% (n = 390,000). AID 504339; further: on the % scale 0 is the no-effect control and ±100 the full control effect; nearly all actives have a fitted effect of over 50% in size
An asterisk follows results filed as active; ? = inconclusive; / = not tested or not shown; [ ] = another dose, or the depositor's remark. Only some compounds are listed: those with a hit (about 12% of all), similar ones and a draw of the others. The call rests on the fitted dose curve; in most records, active means well fitted curve in the direction sought with a large enough effect; inconclusive means small, poorly fitted or top-dose-only effect, or another doubt; inactive means no such curve, though single readings can be large; an effect the other way counts as inactive or inconclusive. Potency means the concentration at half of the fitted maximal effect.

SMILES	G9a block	Sfp inh	BAZ2B block	HP1b binding inh	L3MBTL1 block	JMJD2A Tudor
O=C(NC1CCCCCC1)C(=S)N1CCOCC1	?	15.8µM*	?	?	1.0%	79.4µM*
Cc1nn(-c2ccccc2)c2c1N(CC(=O)N1CCN(c3ccc(Cl)cc3)CC1)C(=O)CS2	2.8%[59 µM]	/	-5.0%	6.6%	/	-14.3%
CCOc1ccc(Oc2ccccc2NC(=O)CN2C(=O)NC3(CCCC3)C2=O)cc1	56.2µM*	/	-0.3%	10.9%	?	-9.0%
CNC(=O)c1[nH]cnc1C(=O)Nc1ccccc1	5.3%[0.501 µM]	/	?	22.1%	1.2%	-23.2%
CCN(CC)C(=O)C1CCCN(Cc2ccc3c(c2)OCO3)C1 (centres undefined)	8.91µM*	-29.9%	?	-57.8%	/	7.08µM*
Cc1[nH]n(-c2ccccc2)c(=O)c1S(=O)(=O)c1ccccc1	44.7µM*	-6.8%	42.1%	33.0%	3.5%	-27.3%
CCN(CC)c1ccc(NC(=O)CN2C(=O)CSc3ncccc32)c(C)c1	79.4µM*	-6.9%	59.8%	9.6%	/	-31.7%
O=C(Nc1ccc(C(F)(F)F)cc1)c1ccccc1Br	1.6%	9.9%	-0.1%	-6.4%	/	35.5µM*
NCC1O[C@H](O[C@@H]2C(O)[C@H](O[C@H]3OC(CO)C(O)C(N)C3O)[C@@H](N)C[C@H]2N)[C@@H](N)CC1O (some centres undefined)	-26.8%[2.33 µM]	5.1%	/	/	/	/
Cc1oc(/C=N/NS(=O)(=O)c2ccccc2)cc1Br	15.8µM*	-4.7%	-35.0%	6.4%	-0.2%	-23.6%
Cc1n[nH]c(=O)c2c(NC(=O)COC(=O)Cc3c(F)cccc3Cl)oc(C)c12	25.1µM*	/	-3.2%	39.6%	31.5%	-7.6%
COc1ccc(CNC(=O)[C@@H]2CCCN2C(=O)[C@@H]2Cc3ccccc3CN2C(=O)OC(C)(C)C)cc1	27.3%	12.4%	-1.8%	37.8%	/	4.1%
O=C(O)Cn1c(P(=O)(O)c2ccccc2)nc2ccccc21	31.6µM*	-27.6%	?	-11.6%	-3.7%	35.5µM*
CCOc1cc(CNC2CCCC2)cc(Cl)c1OCc1ccc(F)cc1	-2.8%[12.7 µM]	39.8µM*	10.6%	12.5%	/	0.0%
COc1cc(C2/C(=C(\O)c3ccc4c(c3)CC(C)O4)C(=O)C(=O)N2CC2CCCO2)cc(OC)c1OC (centres undefined)	50.1µM*	1.6%	?	19.5%	/	-3.5%
COc1ccc(N(CC(=O)NC2CCS(=O)(=O)C2)S(=O)(=O)c2ccc(Cl)c(Cl)c2)cc1 (centres undefined)	50.1µM*	/	13.7%	7.4%	0.6%	-13.3%
CCN(CC)c1ccc(C(=S)N2CCN(c3ccccc3)CC2)cc1	11.2µM*	?	10µM*	?	-5.0%	-16.8%[11.4 µM]
COC(=O)C1=C(C)N(c2ccc(OC)c(OC)c2)C(=O)C1	70.8µM*	10.5%	-2.2%	50.5%	2.9%	-17.4%
Nc1c(C(=O)Nc2ccc(C(=O)O)cc2)sc2nc3c(cc12)CCCC3	?	/	-0.1%	50.6%	/	13.8%
Cn1nc(-c2ccccc2)cc1NC(=O)c1ccc(Cl)cc1	29.6%[12.7 µM]	/	31.6%	44.6%	7.3%	-11.3%
CCCc1cc(=O)[nH]c2nnc(SCC)n12	?	/	2.7%	48.9%	/	0.3%
Fc1ccccc1C1c2cccn2CCN1C(=S)Nc1ccc(Br)cc1 (centres undefined)	25.1µM*	20.1%	-4.1%	19.7%	-36.3%	-23.3%
COc1ccc(C(=O)/C=C/Nc2cccc(O)c2)cc1	39.8µM*	-10.2%	-30.5%	28.7%	/	10.5%
CSc1nc(=S)cc(C)[nH]1	/	35.5µM*	3.2%	?	10.1%	25.1µM*
Cc1ccc(C(=O)Nc2nc(-c3ccc([N+](=O)[O-])cc3)cs2)o1	0.0%[59 µM]	-3.2%	-33.9%	29.3%	-5.7%	-5.6%
SMILES	G9a block	Sfp inh	BAZ2B block	HP1b binding inh	L3MBTL1 block	JMJD2A Tudor
O=C(CNC(=O)C(c1ccccc1)c1ccccc1)OCC(=O)c1cccc2ccccc12	/	/	/	13.2%[57 µM]	/	-14.6%[57.1 µM]
C[C@H](NC(=O)[C@@H]1Cc2ccccc2CN1)C(=O)NC[C@H]1CC[C@H](C(=O)O)CC1	15.1%	-3.4%	-12.9%	33.0%	/	-17.7%
O=C(CN1C(=O)NC2(CCCCC2)C1=O)Nc1cc(C(F)(F)F)ccc1N1CCOCC1	50.1µM*	/	2.8%	47.0%	10.7%	-2.8%
CC(C)Cc1cc(C(=O)N(C)C2CCCN(Cc3ccccc3F)C2)n(C)n1 (centres undefined)	89.1µM*	10.3%	-9.4%[57.1 µM]	53.8%	/	-17.8%
COc1ccc(OC)c(CCNC(=O)c2ccc3[nH]c(C)c(C)c3c2)c1	-15.3%[59 µM]	/	?	-15.1%	/	-23.7%
Nc1n[nH]c(-c2ccc(F)cc2)n1	44.7µM*	-3.6%	?	19.3%	-2.8%	?
Cc1cc(C)c(OCC(=O)OCCNC(=O)c2cccnc2)c(C)c1	25.1µM*	2.3%	?	18.9%	7.7%	-23.1%
O=C(O)[C@@H](c1ccccc1)N1Cc2ccccc2C1=O	39.8µM*	28.2µM*	20µM*	-11.5%	17.8µM*	25.1µM*
Cc1ccc2c(c1)COc1c3ccc(C(=O)N4CCOCC4)cc3nn1-2	-3.2%[12.7 µM]	-9.2%	1.9%	40.0%	/	-9.8%
CCc1ccc(C2N3CC4(C)CN2CC(c2ccccc2)(C3)C4=O)cc1 (centres undefined)	2.9%[59 µM]	/	-8.1%	45.3%	/	-16.7%
Cc1ccc(CCCOC(=O)CN2CCCCC2)cc1	-3.6%	-4.2%	-7.0%	12.0%	/	-13.3%
Cc1[nH]c2ccccc2c1/C=N/NC(=O)c1cccs1	?	-21.9%	?	14.3%	-19.4%	?
c1cc2c3c(cccc3c1)NC1(CCCC1)N2	/	/	/	-16.4%	/	?
Cc1ccccc1-c1nc(CS(=O)(=O)CC(=O)NCc2ccc3c(c2)OCO3)c(C)o1	50.1µM*	-0.4%	-9.5%	42.8%	1.4%	-15.6%
COc1cc(OC)c(NC(=O)N2CCSc3ccccc32)cc1Cl	?	/	?	15.7%	/	-27.1%
CCOC(=O)C1=C(O)/C(=C\c2ccc(CNC(=O)C(=O)Nc3ccc(C)c(C)c3)o2)N=C1C	44.7µM*	-26.2%	-38.9%	/	/	/
CCc1ccc2[nH]c(=O)c(C(c3nnnn3CCOC)N3CCN(c4ccccc4F)CC3)cc2c1 (centres undefined)	?	8.91µM*	-36.0%	6.2%	/	-29.5%
COc1ccccc1CNC(=O)C1CCN(S(=O)(=O)c2c(C)noc2/C=C/c2c(C)cc(C)cc2C)CC1	-4.5%[59 µM]	/	-4.2%	19.3%[57 µM]	/	-7.0%
Cc1ccc(OCC(=O)NCCO)c(Br)c1	-31.9%	4.3%	4.0%	20.8%	2.9%	-14.4%
CCC(Cc1ccccc1)NC(=O)c1csc2c1CCCCC2 (centres undefined)	19.9%[59 µM]	/	-25.3%	74.8%	/	5.8%
